DT40 TDP1 CPT: DT40-hTDP1 cell growth loss with CPT; chicken DT40 Tdp1-/-;hTDP1 cells + 20 nM CPT, ATP luminescence, 48 h; hit rate 12% among 420,000; Potency, µM (titrated, usually from 46.2 µM), for inactives: at the highest dose activity change, negative = growth inhibition, actives largely listed as inhibitors; also: potency is read from the fitted curve at half-maximal effect; nearly all actives have a fitted effect of over 55% in size
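Chicken DT40 Tdp1-/- cells stably complemented with human TDP1 were seeded at 400 cells/well in medium containing 20 nM camptothecin, exposed to pin-transferred compounds, and grown at 37 °C for at least 48 hr. Viability was read as ATP luminescence.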
IL-1B inflam inh: blocks inflammasome-driven IL-1 beta release | THP-1 LPS/ATP IL-1B secretion, AlphaLISA, 16 h; hits give low values | activity change, % at 57.5 µM | hit rate 4.7% among 360,000 | AID 743279; in the data active = activity change below about -50%; inconclusive = mostly about -30% to -49%
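THP-1 cells pretreated 1 hr with compounds (up to 57.5 uM final), then stimulated with LPS (250 ng/mL final) plus ATP (1.25 mM final); secreted IL-1B measured by AlphaLISA after 16 hr, decreased signal indicating inhibition.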
DT40 TDP1 no CPT: qHTS for Inhibitors of human tyrosyl-DNA phosphodiesterase 1 (TDP1): qHTS in cells in absence of CPT. AID 686978, 2013. Potency, µM (highest dose often 46.2 µM), for inactives: at the highest dose activity change, negative = growth inhibition, hits mostly inhibitors. DT40 Tdp1-/- hTDP1 cells, no CPT, ATP luminescence, 48 h. hit rate 15% among 420,000; also: potency is read from the fitted curve at half-maximal effect; nearly all actives have a fitted effect of over 55% in size
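Chicken DT40 Tdp1-/- cells complemented with human TDP1, screened without camptothecin (DMSO vehicle only), 400 cells/well. Compounds pin-transferred, cells incubated at 37 °C for at least 48 hr. Growth read as ATP-dependent luminescence (CellTiter-Glo, 30 min at RT).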
VP16 counter: Gal4-VP16 reporter inhibition counter-screen; Drosophila S2 Gal4-VP16 UAS-luciferase, luminescence, 20 h; Potency, µM (top dose mostly 53.6 µM), for inactives: top-dose activity, negative = inhibition, usual class: inhibitors; hit rate 3.5% among 310,000; AID 2546;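 also: Gal4-VP16 expression switched on by copper sulfate through the metallothionein promoter; potency is read from the fitted curve at half-maximal effect; nearly all actives have a fitted effect of over 50% in size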
ELG1 DNA repair: inhibitors of ELG1-dependent DNA repair in HEK293T cells; Potency, µM (top dose mostly 46.1 µM), for the others: at the highest dose activity change, negative = inhibition, most hits filed as inhibitors; HEK293T ELG1-luciferase reporter, luminescence, 16 h; DNA damage induced by 5-fluorouridine; hit rate 2.3% among 330,000; also: potency is read from the fitted curve at half-maximal effect; nearly all actives have a fitted effect of over 55% in size
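In this reporter screen, reduction of luminescence relative to DMSO vehicle indicated activity. Compounds and 5-fluorouridine were added together to 2,000 cells per well, incubated for 16 hr at 37 °C, then developed with ONE-Glo.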
RORgamma inh: ROR gamma (mouse) transcription inhibition; P51450; Drosophila S2 Gal4-RORgamma UAS-luciferase reporter, 20 h; Potency, µM (top dose mostly 53.6 µM), for inactives: at the highest dose activity change, negative = inhibition, hits mostly inhibitors; hit rate 5.4% among 310,000; also: potency is read from the fitted curve at half-maximal effect; nearly all actives have a fitted effect of over 60% in size
Target sequence (P51450 whole entry, looked up, the tested form may be a part): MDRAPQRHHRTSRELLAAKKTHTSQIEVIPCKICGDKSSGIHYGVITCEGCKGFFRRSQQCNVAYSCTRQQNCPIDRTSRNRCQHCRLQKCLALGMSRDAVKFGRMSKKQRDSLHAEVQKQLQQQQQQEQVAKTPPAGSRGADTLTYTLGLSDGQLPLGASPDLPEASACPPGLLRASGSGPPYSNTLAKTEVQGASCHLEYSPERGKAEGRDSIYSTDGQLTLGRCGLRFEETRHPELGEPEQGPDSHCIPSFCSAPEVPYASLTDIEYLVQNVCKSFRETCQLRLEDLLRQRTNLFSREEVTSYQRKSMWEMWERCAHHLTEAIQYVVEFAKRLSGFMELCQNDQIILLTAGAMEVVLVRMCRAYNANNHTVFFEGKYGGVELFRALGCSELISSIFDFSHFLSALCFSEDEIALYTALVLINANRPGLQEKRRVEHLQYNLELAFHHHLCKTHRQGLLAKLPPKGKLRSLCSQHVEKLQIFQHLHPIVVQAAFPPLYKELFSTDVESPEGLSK
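Stable Schneider cell line, Gal4 DNA-binding domain fused to ROR gamma, UAS-luciferase. Cmpd 1 hr RT → CuSO4 700 uM final → 20 hr RT → luciferase reagent 10 min → luminescence.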
* marks the source's active call; other numbers are inactive results; ? = inconclusive; . = no result given; ! = not confirmed by another sample; [ ] = dose if it differs, or a comment. An excerpt weighted towards active compounds, which were near 21% of everything screened. Unless noted, calls follow the shape of the dose curve; as a rule, active = well fitted curve in the direction sought with a large enough effect; inconclusive = small, poorly fitted or top-dose-only effect, or another doubt; inactive = no such curve, though single readings can be large; an effect the other way counts as inactive or inconclusive. % is scaled to controls: 0 for no effect and ±100 for the full control effect.

SMILES	DT40 TDP1 CPT	IL-1B inflam inh	DT40 TDP1 no CPT	VP16 counter	ELG1 DNA repair	RORgamma inh
Cc1ccc(C(=O)N(CC(=O)NC2CCCC2)c2cccc(F)c2)s1	2.7%	-80.4*	-20.9%	-2.6%	2.9%	31.3%
CN(CC(=O)N/N=C/c1ccc(F)cc1)S(=O)(=O)c1ccccc1	-3.8%	-10.8	-10.6%	.	.	.
O=C(COC(=O)c1cc([N+](=O)[O-])ccc1N1CCCC1)Nc1ccccc1OC(F)F	?	-4.2	16.4µM*	.	?	.
CCOC(=O)N1CCN(C(=O)c2ccc3c(c2)N(Cc2ccccc2F)C(=O)c2ccccc2S3(=O)=O)CC1	-25.9%	.	?	.	.	.
CC(C)CN1C(=O)c2ccc(NC(=O)c3cccs3)cc2C1=O	?	-52.3*	18.4µM*	-3.1%	?	?
Cc1ccsc1C1Cc2c(C(=O)NCc3cccnc3)c(=O)cc(C)n2-c2ccccc2S1 (configuration not stated)	-1.1%[9.04 µM]	.	-16.6%	.	.	.
CC1CCCCN1Cc1c(O)ccc2c(=O)c(-c3nc4ccccc4s3)c(N)oc12 (configuration not stated)	?	-29.9	23.1µM*	-26.8%	8.8%	-36.2%
O=C(CCCc1nc2ccccc2s1)N1CCN(c2ccccc2F)CC1	?	91.4	-14.2%	1.6%	-2.5%	48.2%
CC(C)C(NC(=O)c1c(F)cccc1F)C(=O)N1CCN(S(=O)(=O)c2ccc(F)cc2)CC1 (configuration not stated)	-10.5%	10.4	-14.1%	.	0.0%	.
Cc1cc(C)n(C(C)CC(=O)NCc2ccccc2C)n1 (configuration not stated)	-14.8%	.	-11.4%	.	.	.
C=C1CCC[C@]2(C)C[C@H]3OC(=O)C(CN(Cc4ccc(OC)c(OC)c4)CC(C)O)[C@H]3CC12 (some centres not stated)	?	-97.8*	18.4µM*	-9.6%	27.3%	-15.8%
COc1ccc(CNC(=O)Nc2ccccc2)cc1	?	-22.3	?	-5.9%	?	32.3%
O=c1[nH]cccc1-c1nc2ccccc2n1Cc1ccc(F)cc1	-29.3%	14.3	-6.8%	-10.8%	-5.5%	19.9%
S=c1[nH]nc(C2CCCCC2)n1/N=C/c1ccccc1Cl	-3.1%	24.6	?	?	1.4%	11.2µM*
COc1ccccc1-c1nc(C#N)c(NCc2ccc(F)cc2)o1	-28.1%	-21.8	?	0.1%	?	-3.9%
COc1ccc(N2CCN(C(=O)CCn3cnc4onc(-c5ccc(F)cc5)c4c3=O)CC2)cc1	23.1µM*	.	?	.	.	.
COc1ccc(CCNC(=O)c2cccs2)cc1OC	-7.5%	-5.9	1.6%	-2.3%	-8.1%	20.6%
Cc1ccc(NC(=O)Nc2ccc(F)cc2)cc1Cl	?	?	23.1µM*	-2.0%	?	37.1%
Cc1ccc(NC(=O)N2CC3CCCN3c3ccccc32)c(C)c1 (configuration not stated)	23.1µM*	.	18.4µM*	.	.	.
CCOc1ccccc1NC(=O)Cn1c(=O)oc2cc(S(=O)(=O)NCc3ccccc3)ccc21	13µM*	.	?	.	.	.
Cc1ccc2nc(C)c(CN3CCN(c4ccc([N+](=O)[O-])cc4Cl)CC3)n2c1	.	.	.	7.08µM*	2.31µM*	14.1µM*
CCc1nnc(NC(=O)c2ccc3c(=O)n4c(nc3c2)CCC4)s1	-28.0%	-2.1	?	.	.	.
Cc1ccc(F)cc1C(=O)N1CCCCC1c1cc(C(=O)Nc2ccc(F)c(Cl)c2)no1 (configuration not stated)	20.6µM*	-18.7	14.6µM*	.	.	.
S=C(NC1CCCC1)NC1CCCC1	0.8%	43.3	-23.2%	?	-10.6%	2.51µM*
COC(=O)CCC(=O)OC1(C)C(=O)C=C2C=C(CCCNC(=O)OC(C)(C)C)OC=C2C1=O (configuration not stated)	.	.	.	-11.1%	.	0.7%
SMILES	DT40 TDP1 CPT	IL-1B inflam inh	DT40 TDP1 no CPT	VP16 counter	ELG1 DNA repair	RORgamma inh
COc1ccc(Nc2cc(C(=O)NCCCN(C)C3CCCCC3)c3ccccc3n2)cc1	14.6µM*	.	20.6µM*	.	.	.
CCOC(=O)CSc1nnc([C@H](Cc2ccccc2)NC(=O)OC(C)(C)C)o1	-2.0%	6.1	-2.8%	-2.7%	-0.6%	-6.9%
Cc1ccc(NC(=O)CN2C(=O)NC3(CCCCC3)C2=O)cc1S(=O)(=O)N1CCOCC1	-24.1%	24.5	?	.	7.5%	.
CCOc1ccc(CCNC(=O)c2cc3c(=O)n(C)c4ccccc4c3s2)cc1OCC	-29.3%	.	?	.	.	.
Cc1cnc(CNC(=O)c2csc([C@H]3C[C@H](O)[C@@H](CO)O3)n2)cn1	6.8%	14.4	-1.1%	.	.	.
Cc1ccc(-c2nc(S(=O)(=O)c3ccccc3)c(SCC(=O)NCC3CCCO3)o2)cc1 (configuration not stated)	?	-24.6	23.1µM*	0.5%	-14.7%	?
Fc1ccc2nc3n(c2c1F)CCCCCC3	-2.2%	25.3	-6.7%	-21.2%	?	11.2µM*
Cc1c(N2C(=O)/C(=C/c3ccc(N(C)C)cc3)N(C)C2=S)c(=O)n(-c2ccccc2)n1C	4.3%	-21.7	-21.4%	.	.	.
CC1CCCCC1NC(=O)COC(=O)c1ccc2c(=O)n3c(nc2c1)CCC3 (configuration not stated)	-10.3%	0.8	7.3%	.	-3.9%	.
Cc1cccc2nc(CSc3ccccc3N)cn12	-9.4%	31.6	?	.	.	.
CCOc1ccc(NC(=O)C(C)Oc2ccccc2C(=O)Nc2cccc(Cl)c2Cl)cc1 (configuration not stated)	?	55.3	18.4µM*	-13.8%	-14.4%	-0.9%
CC[n+]1c(C)sc2cc(OC)ccc21	2.59µM*	-67.2*	2.91µM*	2.1%	11.3%	-0.2%
CC1CCN(CC(=O)N2CCCc3c2c(=O)oc2ccc(OCc4ccccc4)cc32)CC1	?	-25.1	13µM*!	?	?	?
COc1ccc2nc(NC(=O)c3cc(=O)c4cc(C)c(C)cc4o3)sc2c1	9.3%	.	-23.5%	.	.	.
CCN(CC(=O)Nc1ccc(C(=O)OC)cc1)Cc1ccccc1	-18.0%	8.1	-2.2%	10.3%	-10.5%	-1.6%
CCOc1ccccc1C(=O)Nc1ccc(C(=O)c2ccccc2)cc1	23.1µM*	-2.3	?	-3.2%	18.0%	?

Bioassay records deposited in PubChem BioAssay by National Center for Advancing Translational Sciences (NCATS).
